Tests used:
Experiment in all cases: PBM binding z-score (relative to random genomic background probes); higher = stronger binding; sequences stand for … in GC…GCGATTGACAGCGTAGAATGAAGG
[1] = tested on: PPARg:RXRa IVT, anti-PPARg (NR concentration 270 nM, RXRa partner concentration 90 nM)
Summary of the method: (§1)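 Regression normalization was applied to scanned fluorescence from custom Agilent 4×180K protein-binding microarrays. Before scanning, arrays were incubated 1 h with ligand-free nuclear receptor dimers, and binding was detected with antibodies against each partner (one per run). Binding z-scores use the random background probes as reference.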

[2] = tested on: PPARg DBDmut:RXRa IVT, anti-PPARg (DBD mutation: PPARg1 K132A/R137A, NR concentration 270 nM, RXRa partner concentration 90 nM)
Summary of the method: as §1

[3] = tested on: PPARg DBDmut IVT, anti-PPARg (DBD mutation: PPARg1 K132A/R137A, NR concentration 270 nM)
Summary of the method: as §1

[4] = tested on: PPARg homodimer (NR concentration 180 nM)
Summary of the method: as §1

[5] = tested on: PXR homodimer (NR concentration 270 nM)
Summary of the method: as §1

[6] = tested on: RARa:RXR (NR concentration 270 nM, RXRa partner concentration 90 nM)
Summary of the method: as §1

[7] = tested on: RARa homodimer (NR concentration 270 nM)
Summary of the method: as §1

[8] = tested on: RARb:RXRa (NR concentration 270 nM, RXRa partner concentration 90 nM)
Summary of the method: as §1

[9] = tested on: RARb homodimer (NR concentration 270 nM)
Summary of the method: as §1

[10] = tested on: RARg:RXRa (NR concentration 270 nM, RXRa partner concentration 90 nM)
Summary of the method: as §1

[11] = tested on: RARg homodimer (NR concentration 270 nM)
Summary of the method: as §1

[12] = tested on: RXRa DBDmut IVT, anti-RXR (DBD mutation: RXRa K156A/R161A, NR concentration 90 nM)
Summary of the method: as §1

[13] = tested on: RXRa homodimer (NR concentration 180 nM)
Summary of the method: as §1

[14] = tested on: THRa:RXRa (NR concentration 90 nM, RXRa partner concentration 90 nM)
Summary of the method: as §1

[15] = tested on: THRa homodimer (NR concentration 90 nM)
Summary of the method: as §1

[16] = tested on: VDR homodimer (NR concentration 270 nM)
Summary of the method: as §1

[17] = tested on: PXR:RXRa (NR concentration 270 nM, RXRa partner concentration 90 nM)
Summary of the method: as §1

Sequence | PBM binding z-score [1] | PBM binding z-score [2] | PBM binding z-score [3] | PBM binding z-score [4] | PBM binding z-score [5] | PBM binding z-score [6] | PBM binding z-score [7] | PBM binding z-score [8] | PBM binding z-score [9] | PBM binding z-score [10] | PBM binding z-score [11] | PBM binding z-score [12] | PBM binding z-score [13] | PBM binding z-score [14] | PBM binding z-score [15] | PBM binding z-score [16] | PBM binding z-score [17]
GGAACGAGGTCATTCGAGTTGATAGCATGGCGAT | 5.89 | 0.79 | 0.0541 | 1.95 | 7.74 | 5.14 | -0.0279 | 4.9 | 3.81 | 6.09 | 6.21 | 4.87 | 7.11 | 4.76 | 2.26 | 6.31 | –
CAAACCAGGTCACAGAGGTCAAAGTCCGTGCGTA | 7.43 | 3.56 | 2.74 | 5.78 | 14.2 | – | 4.25 | 5.41 | 5.56 | 7.52 | 7.53 | 4.06 | 8.5 | – | 3.92 | 8.47 | 7.23
CCTTAAGGGTCACGAGGTTATAGCACGACGAGCG | 5.81 | 1.74 | 1.89 | 4.47 | 0.279 | 6.79 | 1.6 | – | 5.02 | – | 7.23 | 3.17 | – | 4.24 | 1.24 | 2.91 | 5.46
CCTTACGGGTCACGTGGTTATAGCACGACGAGCG | 4.93 | 0.819 | -0.242 | 1.26 | -0.028 | 4.4 | 0.132 | 4.49 | 3.47 | 5.5 | 5.1 | 1.32 | 6.08 | 3.04 | 0.0729 | 0.82 | –
GCTGCTAGGTCAACTGATGGTCAACTAAAGCTCG | 4.19 | -0.672 | 0.0374 | 2.3 | -0.565 | – | 0.323 | 4.29 | 3.7 | 5.53 | 5.66 | 1.57 | 2.94 | 2.91 | 1.01 | 0.0813 | 2
CCTCGGAGGACAGAAGGTCAAAGCTGTCCGCTTT | 0.662 | -1.42 | -2.33 | 2.07 | 0.288 | – | 0.206 | 3.74 | 4.26 | 4.94 | 4.52 | 0.948 | 4.07 | 3.2 | 0.161 | 0.867 | 3.39
ATCGAAAGGTCATGAGGTGAGTATACAGAAAGGC | 5.59 | 2.8 | 3 | 4.69 | 0.933 | – | 3.7 | – | 5.04 | – | 8.01 | 3.11 | – | 4.37 | 1.95 | 2.68 | 5.71
GCTGCGAGGTCAACTGATGGTCAGCTAAAGCTCG | 4.26 | 0.48 | -0.29 | 3.57 | 0.673 | 5.93 | 0.38 | – | 4.83 | – | 7.44 | 4.3 | 7.17 | 4.33 | 2.9 | 3.42 | 5.49
ATATGTAGGTTATCTGGGGTCATTCAGACTAGGC | 6.58 | 2.87 | 2.04 | 3.42 | 6.37 | 5.95 | 1.76 | 3.16 | 3.97 | 4.51 | 3.58 | 2.58 | 5.88 | 5.46 | 3.91 | 5.88 | –
ATCAAAAGGTCGAGGTGAGTATAGAGAAAGGGAA | 2.79 | 1.63 | 1.54 | 2.27 | 1.09 | – | 1.57 | 4.53 | 3.28 | 4.7 | 4.98 | 1.28 | 4.83 | 3.11 | 1.26 | 1.18 | 2.86
ATCGAAAGGTCAAGGTGAGTATAGAGAAAGGGAA | 5.43 | 2.02 | 1.2 | 4.09 | 1.19 | 5.85 | 2.51 | – | 5.32 | – | 8.56 | 2.66 | – | 4.3 | 1.8 | 1.84 | 5.13
TGTCAAAGTTCAAAGGTGACGTAAGTATCCACAC | 5.07 | 1.7 | 1.53 | 5.33 | 5.43 | – | 2.52 | 5.36 | 4.05 | 6.99 | 6.27 | 4.5 | – | 3.76 | -0.183 | 4.97 | 6.34
TATACAGGGTCAAAGGCCAAAGTACGAATGTCGA | 5.37 | 2.17 | 1.63 | 4.71 | 0.969 | – | 1.74 | 4.76 | 3.7 | 6.22 | 5.3 | 3 | – | 3.76 | 0.785 | 3.3 | 5.05
CGTCAAAGGTCAAGGTCAGTGAAAGAGACTCGAA | 6.36 | 3.41 | 4.07 | 6.26 | 1.8 | 6.98 | 4.06 | – | 5.34 | – | 9.35 | 3.45 | – | 4.33 | 2.28 | 3.23 | 6.26
CCTTAGGGGTCAAGGTTATAGCACGGGTGGTACG | 5.19 | 1.1 | 0.837 | 4.4 | 1.1 | – | 2.38 | – | 5.11 | – | 7.42 | 3.5 | – | 4.36 | 1.39 | 4.22 | 6.23
CGAACGAGGTCATCCAGGACAGTGAATACATTGA | 6.11 | 3.53 | 2.68 | 4.36 | 9.68 | 6.05 | 1.86 | 5.11 | 4.1 | 6.67 | 6.52 | 4.86 | 7.28 | – | 3.83 | 6.44 | –
CAAAATAGGTCACAGAGGTCAAAGTCCGTGCGTA | 8.25 | 1.92 | 1.23 | 4.67 | 10.7 | 7.81 | 1.88 | – | 5.93 | – | 8.18 | 3.08 | 8.46 | 4.74 | 2.2 | 6.13 | 6.99
CAAAATAGGTCAAAGGTCAAAGTCGAGCCAACCA | 8.59 | 3.03 | 1.57 | 4.96 | 2.02 | 9.14 | 3.71 | – | 5.5 | – | 7.97 | 2.84 | – | 4.79 | 1.18 | 2.93 | 7.32
AGAATGGGGTTATACGTAGATCAGGGAAGAAAGT | 2.95 | 2.51 | 1.53 | 1.86 | 1.48 | – | 1.54 | 1.93 | 1.67 | 2.66 | 0.984 | 2.16 | 4.17 | 2.8 | 1.53 | 1.86 | 2.56
TCTAGTCGGTCAAAGGTCACACACTCGAAATGCG | 6.92 | 1.34 | 1.59 | 5.59 | 1.5 | – | 2.61 | 5.34 | 5.22 | – | 7.3 | 1.78 | – | 4.13 | 2.24 | 2.75 | 6.26
CCTTAGGGGTCACTGACAGGTTATAGCATTTGGA | 5.5 | 1.68 | 2.53 | 4.49 | 0.503 | – | 2.05 | – | 4.99 | – | 7.67 | 4.43 | – | 4.27 | 0.822 | 3.55 | 6.32
CCTACTGGGCCATTCAGAGGGCATTGATCATATG | 3.43 | -0.276 | -0.131 | 0.0332 | -0.0942 | 0.0322 | -0.556 | 1.09 | 1.27 | 1.43 | 0.891 | -0.189 | 0.134 | 0.0655 | -0.325 | 0.582 | –
ATCGAAAGGTCGACGAGGTGAGTAAACACCGTTT | 1.85 | 0.135 | 1.17 | 1.63 | 0.324 | – | 0.378 | 3.85 | 2.98 | 4.4 | 4.12 | 0.855 | 4.54 | 3.78 | 0.706 | 0.649 | 3.05
CGTCAAAGGTCAAGGTAACGTAACAGAAAGCAGC | 6.15 | 3.88 | 3.1 | 4.75 | 0.602 | 6.56 | 2.85 | – | 5.16 | – | 8.73 | 3.48 | – | 4.25 | 1.83 | 1.62 | 5.33
ATCGAAAGGTCAACGAGGTGAGTATACACCGTTT | 5.68 | 2.78 | 3.38 | 5.17 | 5.16 | 6.61 | 3.85 | – | 5.51 | – | 8.92 | 3.23 | – | 4.42 | 1.96 | 3.29 | 6
CCGACGGGGGCAAAGGTTACCATACTCAGTACGA | 5.25 | 2.34 | 3.31 | 2.4 | 0.704 | – | 0.677 | 3.84 | 3.21 | 6.4 | 4.09 | 3.13 | – | 3.88 | 1.02 | 2.92 | 5.31
CGTCCAAGGTCACAGAGGTCAGTGAATGCCGAGT | 5.63 | 1.12 | 0.337 | 3.92 | 12.2 | 6.75 | 2.06 | – | 5.82 | – | 8.03 | 3.92 | 7.67 | – | 3.95 | 6.67 | –
CCTTACGGGTCACGAGGTCATAGCACGACGAGCG | 6.02 | 2.06 | 1.59 | 5.34 | 2.24 | – | 2.17 | 5.23 | 4.95 | – | 6.74 | 3.05 | – | 4.58 | 3.43 | 4.83 | –

Source: the supplement of paper PMC6555819
